# Source: the supplement of paper PMC10338343
# ± gives the standard deviation.
# Assays:
# [1] = system: MILI (PIWIL2) piRISC loaded with L1MC piRNA (26 nt); experiment: pre-steady-state target cleavage rate (min^-1); guide: L1MC piRNA 5'p-UAACUAAAUACUAUGCAAGCUGUAGG; higher = faster piRNA-guided slicing of the target
# Summary of the method: (§1)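 Cleave-'n-Seq reactions paired 0.1 nM transcribed, DNA-blocked target RNA library with 1 nM active affinity-purified piRISC holding one synthetic guide, plus or minus 500 nM GTSF1 partner protein, in HEPES–potassium acetate buffer at 33 °C for 0–8 or 0–960 min. After sequencing of uncleaved targets and normalisation to depth and weakly complementary targets, the pre-steady-state cleavage rate was taken from a burst-and-steady-state fit. Three trials were pooled, and k3 was capped at 0.0001 min^-1.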
# [2] = system: EfPiwi piRISC loaded with L1MC piRNA (26 nt); experiment: pre-steady-state target cleavage rate (min^-1); auxiliary factor: 500 nM Ephydatia muelleri Gtsf1; guide: L1MC piRNA 5'p-UAACUAAAUACUAUGCAAGCUGUAGG; MIWI and MILI are mouse PIWI proteins and EfPiwi is from a freshwater sponge; tags in brackets are library labels; higher = faster piRNA-guided slicing of the target
# Summary of the method: as §1
# [3] = auxiliary factor: 500 nM mouse GTSF1
# [4] = auxiliary factor: none (no GTSF1)
Sequence,"pre-steady-state target cleavage rate [1, 3]","pre-steady-state target cleavage rate [1, 4]",pre-steady-state target cleavage rate [2]
UCCUGCUACAGCUUGCAUAGUAUUUAAGUUA,0.365 ± 0.043,0.00882 ± 0.0027,0.00777 ± 0.0034
UCCUGGAUGACGCUUGCAUAGUAUUUAGUUA,0.211 ± 0.022,0.00493 ± 0.0037,0.0537 ± 0.014
UCCUGCUACAGCUUGCUUACUAUUUAGUUA,0.114 ± 0.016,0.00371 ± 0.0023,0.0113 ± 0.005
UCCUGGUACAGCUUGCAUAGUAUAAAGUUA,0.193 ± 0.046,0.00524 ± 0.0029,0.00482 ± 0.0022
UCCUGGUAGAGCUUGCAUUGUAUUUAGUUA,0.18 ± 0.015,0.00645 ± 0.0026,0.00786 ± 0.0033
UCCUGGUACAGUUUGCAUAGUAUUUAGUUA,0.254 ± 0.02,0.0161 ± 0.005,0.00421 ± 0.0025
UCCUGCUACAGCUAGCAUAGUAUUUAGUUA,0.354 ± 0.027,0.00624 ± 0.0029,0.0287 ± 0.0081
UCCUCGUACAGCUUGCAAAGUAUUUAGUUA,0.149 ± 0.01,0.00953 ± 0.0024,0.143 ± 0.032
UCCUGGAUCAGCUUGCAUAGUAUUUAGGUA,0.0936 ± 0.021,0.00336 ± 0.0026,0.00436 ± 0.002
UCCUGGAACAGGCUUGCAUAGUAUUUAGUUA,0.219 ± 0.019,0.0094 ± 0.0029,0.0145 ± 0.0037
UCCUCGUAGAGCUUGCAUAGUAUUUAGUUA,0.266 ± 0.012,0.00554 ± 0.0023,0.0385 ± 0.0086
UCCUCGUACACCUUGCAUAGUAUUUAGUUA,0.239 ± 0.022,0.00634 ± 0.0021,0.1 ± 0.029
UCCUCGUACAGCUUGCAUAGUAUUUAGUUA,0.32 ± 0.015,0.0108 ± 0.0022,0.163 ± 0.036
UCCUGGAUGUGCAUGCAUAGUAUUUAGUUA,0.116 ± 0.011,0.0095 ± 0.0025,0.00855 ± 0.0029
UCCUGGUACAGCUUGCAAUAGUAUUUAGUUA,0.0322 ± 0.0093,0.00408 ± 0.0024,0.00587 ± 0.0028
UCCUGCUACAGCUGUGCAUAGUAUUUAGUUA,0.263 ± 0.025,0.0081 ± 0.0032,0.00927 ± 0.0026
UCCUCCUUCAGCUUGCAUACUAUUUAGUUA,0.0786 ± 0.013,0.00296 ± 0.0027,0.00784 ± 0.0025
UCCUGGAUGUCGUUGCAUAGUAGUUUAGUUA,0.0297 ± 0.0098,0.0066 ± 0.0025,0.0087 ± 0.005
UCCUCCUACAGCUUGCAUAGUAUAUUGUUA,0.128 ± 0.019,0.00269 ± 0.0025,0.00489 ± 0.003
UCCUGCUCACAGCUUGCAUAGUAUUUAGUUA,0.351 ± 0.019,0.0111 ± 0.0037,0.072 ± 0.016
UCCUCCUACAGCUUGCUUAGUUUUUAGUUA,0.0513 ± 0.01,0.00379 ± 0.0023,0.00738 ± 0.0023
UCCUGGAUGUCGUAUGCAUAGUAUUUAGUUA,0.0833 ± 0.012,0.00487 ± 0.0028,0.00476 ± 0.0027
UCCUCCUACAGCUUGCUAAGUAUUUAGUUA,0.17 ± 0.012,0.00586 ± 0.0019,0.00593 ± 0.0039
UCCUCCUACAGCUUGGAUAGUAUAUAGUUA,0.195 ± 0.022,0.0033 ± 0.0023,0.00941 ± 0.0032
UCCUGGAUCUGCUAGCAUAGUAUUUAGUUA,0.168 ± 0.014,0.00596 ± 0.0019,0.0121 ± 0.0038

Sequence,"pre-steady-state target cleavage rate [1, 3]","pre-steady-state target cleavage rate [1, 4]",pre-steady-state target cleavage rate [2]
UCCUGGAUCAGCUUGCAUUGUAUUUAGUUA,0.179 ± 0.013,0.00955 ± 0.0024,0.0179 ± 0.0038
UCCUGCUACAGCUUGGAUAGUAUUUUGUUA,0.109 ± 0.019,0.00311 ± 0.003,0.00556 ± 0.002
UCCUGGAUCAGGAUGCAUAGUAUUUAGUUA,0.156 ± 0.012,0.00724 ± 0.0018,0.0121 ± 0.0027
UCCUGCUACAGGUUGCAUAGUAUUUAGUUA,0.246 ± 0.011,0.013 ± 0.0028,0.0242 ± 0.0053
UCCUGGAUGAGUCUUGCAUAGUAUUUAGUUA,0.105 ± 0.016,0.0093 ± 0.0029,0.00527 ± 0.0024
UCCUGGUACUGCUAGCAUAGUAUUUAGUUA,0.174 ± 0.02,0.0113 ± 0.003,0.00467 ± 0.0022
UCCUGCCACAGCUUGCAUAGUAUUUAGUUA,0.331 ± 0.025,0.0105 ± 0.003,0.0631 ± 0.017
UCCUGGAACAGCUUGUCAUAGUAUUUAGUUA,0.2 ± 0.014,0.00365 ± 0.0033,0.0277 ± 0.0088
UCCUGGAACAGCUUGGAUAGUAUUUAGUUA,0.27 ± 0.013,0.0119 ± 0.0026,0.0302 ± 0.0072
UCCUGGAUCUGCUUGCAUAGUAUUUAGUUA,0.229 ± 0.016,0.00944 ± 0.002,0.116 ± 0.023
UCCUCCUACUAGCUUGCAUAGUAUUUAGUUA,0.13 ± 0.013,0.00589 ± 0.002,0.127 ± 0.035
UCCUCCUACAGCUGUGCAUAGUAUUUAGUUA,0.321 ± 0.017,0.00714 ± 0.0025,0.0425 ± 0.015
UCCUGGAACAACUUGCAUAGUAUUUAGUUA,0.262 ± 0.022,0.0104 ± 0.0027,0.0809 ± 0.023
UCCUGGAUCAGCCUUGCAUAGUAUUUAGUUA,0.249 ± 0.023,0.00595 ± 0.0023,0.0303 ± 0.0094
UCCUCCUAGAGCUAGCAUAGUAUUUAGUUA,0.218 ± 0.015,0.00391 ± 0.0022,0.0136 ± 0.0043
UCCUGGUACAGCUUGCAUAGUAUUUAGUUG [g2:g24:cont:t1G],0.218 ± 0.018,0.00995 ± 0.003,0.0182 ± 0.0065
UCCUCCUACAGCUUGCUUAGUAUUUACUUA,0.179 ± 0.02,0.00341 ± 0.0022,0.00381 ± 0.003
UCCUGGAUCAGCUAGCAUAGUAAUUAGUUA,0.152 ± 0.015,0.00502 ± 0.0022,0.00458 ± 0.0024
UCCUGGAACAGCUUGCAUAGUAUUAUGUUA,0.105 ± 0.026,0.00259 ± 0.0025,0.00324 ± 0.0021
UCCUGGAUGAGUUGCAUAGUAUUUAGUUA,0.108 ± 0.013,0.00501 ± 0.0019,0.00429 ± 0.002
UCCUGGAUCUGCUUGCAUAGUAUUUUGUUA,0.092 ± 0.015,0.00429 ± 0.0026,0.0153 ± 0.0053
UCCUGGUACAGGUUGCAAAGUAUUUAGUUA,0.117 ± 0.012,0.0143 ± 0.0038,0.00511 ± 0.0028
UCCUGGAACAGCUUGCAUCGUAUUUAGUUA,0.0882 ± 0.013,0.00682 ± 0.0024,0.0172 ± 0.0048
UCCUCCUACAGUCUUGCAUAGUAUUUAGUUA,0.252 ± 0.018,0.00736 ± 0.0023,0.0171 ± 0.006
UCCUCCUACACCAUGCAUAGUAUUUAGUUA,0.243 ± 0.019,0.00814 ± 0.0024,0.145 ± 0.05
